For 15 molecules, growth results are on record in PubChem BioAssay (NCI).

Test systems include SK-MEL-2 melanoma; SN12C renal; UO-31 renal; TK-10 renal; ACHN renal; CAKI-1 renal; A498 renal; CCRF-CEM leukemia; MOLT-4 leukemia.
Common to all, as to assay: NCI-60 one-dose screen, 48 h (100 = growth as untreated, 0 = no growth, -100 = all killed)
Holding throughout (conditions): 10 µM

Compounds without any hit were thinned out: in the full panel of roughly 83,000, 20% have a hit.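 Method: cells in 96-well plates; compound added at one concentration; 48 h incubation; percent growth measured; values under 10 scored active.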 A number with no mark means an inactive call. Calls of active or inactive are those of the source.

As for `O=C(Nc1ccc(OS(=O)(=O)Cc2ccccc2)cc1)C12CC3CC(CC(C3)C1)C2`, the growth in the test with SK-MEL-2 melanoma was 102%; in the test with SN12C renal, 88.3%; in the test with UO-31 renal it was 78.4%; in the test with TK-10 renal, 112%; in the test on ACHN renal, 99.8%; in the test with CAKI-1 renal, 84.2%. Also, the growth in the test on A498 renal is 83.1%; in the test with CCRF-CEM leukemia it was 85.2%; with MOLT-4 leukemia, 41.5%.
With `Nc1nc2c(nnn2C2CC(O)C(CO)O2)c(=O)[nH]1` (stereo not given), the growth is 42.8% in the test on SK-MEL-2 melanoma; 45.3% in the test on SN12C renal; 30.9% with UO-31 renal; 59.2% with TK-10 renal; 23.3% in the test with ACHN renal; 32.4% in the test on CAKI-1 renal. Moreover, the growth in the test on A498 renal was 55.7%; in the test with CCRF-CEM leukemia, 19.4%; with MOLT-4 leukemia, 30.4%.
For `Cc1cc(OI)c(C(C)C)cc1-c1cc(C(C)C)c(OI)cc1C`, the growth with SK-MEL-2 melanoma was 80.7%; in the test on SN12C renal, 101%; in the test on UO-31 renal, 83.5%; with TK-10 renal, 97.3%; with ACHN renal it was 96%; in the test with CAKI-1 renal, 95.1%. Also, the growth in the test with A498 renal is 85.4%; in the test with CCRF-CEM leukemia, 98.3%; in the test on MOLT-4 leukemia, 86.8%.
`COc1ccc(C2C=C(c3ccc(Cl)c(Cl)c3)N=C3SC(C)=CN32)cc1` (stereo not given): the growth is 94.8% in the test on SK-MEL-2 melanoma; 99.6% in the test with SN12C renal; 77.5% with UO-31 renal; 92.8% with TK-10 renal; 103% in the test with ACHN renal; 95.7% with CAKI-1 renal. Also, the growth with A498 renal was 91%; with CCRF-CEM leukemia, 82.8%; with MOLT-4 leukemia it was 79.5%.
Consider `O=c1oc2cc(OS(=O)(=O)C3CC3)ccc2c2c1CCCCCC2`, for which the growth with SK-MEL-2 melanoma was 103%; in the test on SN12C renal it was 82.8%; in the test on UO-31 renal, 83.4%; with TK-10 renal, 121%; in the test on ACHN renal it was 82.1%; in the test with CAKI-1 renal, 79.4%. Also, the growth is 63.8% in the test on A498 renal, 64.4% in the test with CCRF-CEM leukemia and 65.6% in the test on MOLT-4 leukemia.
`COc1ccc(-c2nc(-c3nc4ccc(OC)cc4[nH]3)c3ccccn23)cc1`: the growth is 71.3% with SK-MEL-2 melanoma; 71.4% in the test on SN12C renal; 25.5% in the test on UO-31 renal; 79.3% in the test with TK-10 renal; 64.2% in the test on ACHN renal; 64% in the test on CAKI-1 renal. For the same molecule, the growth with A498 renal was 55.5%; with CCRF-CEM leukemia, 33.8%; with MOLT-4 leukemia, 45.5%.
With `Cc1ccc([P+](Cc2ccccc2)(c2ccccc2)c2ccccc2)cc1`, the growth with SK-MEL-2 melanoma was -29.1% (active); with SN12C renal, 19.3%; in the test on UO-31 renal it was 68.7%; with TK-10 renal, 12.3%; with ACHN renal it was 60.6%; with CAKI-1 renal, 76.7%. The growth in the test on A498 renal was 23%; in the test on CCRF-CEM leukemia, 13.6%; with MOLT-4 leukemia it was 6.83% (active).
Consider `COc1cc2nc(Sc3sc(N)nc3C)n(-c3ccc(Oc4ccccc4)cc3)c(=O)c2cc1OC`, for which the growth was 107% with SK-MEL-2 melanoma; 79.7% in the test with SN12C renal; 76.1% in the test on UO-31 renal; 98.1% in the test with TK-10 renal; 81.5% with ACHN renal; 94.1% in the test on CAKI-1 renal. Moreover, the growth is 82.1% in the test on A498 renal, 64.5% with CCRF-CEM leukemia and 54% with MOLT-4 leukemia.
Turning to `COc1cc(C(=O)n2nc(N)c3c(C)cc(C)nc32)cc(OC)c1OC`, the growth with SK-MEL-2 melanoma was 30.3%; in the test with SN12C renal, 79.8%; in the test with UO-31 renal, 84.7%; in the test on TK-10 renal, 98.3%; with ACHN renal it was 91.9%; in the test on CAKI-1 renal it was 76.7%. In addition, the growth was 60.2% with A498 renal, 57.6% in the test on CCRF-CEM leukemia and 36% in the test on MOLT-4 leukemia.
For `COc1ccc(C2C=C(c3ccc(Cl)cc3)N=C3SC=CN32)c(Br)c1` (stereo not given), the growth in the test on SK-MEL-2 melanoma was 85.3%; in the test on SN12C renal it was 67.6%; with UO-31 renal it was 84.3%; with TK-10 renal, 83.5%; in the test with ACHN renal, 67.7%; in the test with CAKI-1 renal it was 54.1%. For the same molecule, the growth with A498 renal was 89.7%; with CCRF-CEM leukemia, 71.7%; with MOLT-4 leukemia, 53.1%.
`COc1cccc(-c2nnc(COc3ccc(-c4nc5ccccc5[nH]4)cc3OC)o2)c1`: the growth with SK-MEL-2 melanoma was 99.3%; in the test on SN12C renal, 85.9%; with UO-31 renal, 87.9%; in the test with TK-10 renal, 132%; in the test with ACHN renal, 103%; with CAKI-1 renal it was 98.7%. Further, the growth in the test with A498 renal is 71.8%; with CCRF-CEM leukemia it was 44.9%; with MOLT-4 leukemia it was 71.5%.
For `O/N=C1\CCC2CCCCC2C1` (stereo not given), the growth in the test with SK-MEL-2 melanoma was 101%; in the test with SN12C renal, 113%; with UO-31 renal, 95.5%; with TK-10 renal it was 101%; in the test on ACHN renal, 97.3%; in the test on CAKI-1 renal, 96.2%. The growth is 103% in the test with A498 renal, 103% with CCRF-CEM leukemia and 98.6% in the test with MOLT-4 leukemia.
In the case of `N#CCC1CCCC1`, the growth was 120% in the test on SK-MEL-2 melanoma; 94% with SN12C renal; 97% in the test on UO-31 renal; 104% with TK-10 renal; 98.1% in the test on ACHN renal; 89.9% in the test with CAKI-1 renal. The growth is 91% with A498 renal, 92% in the test on CCRF-CEM leukemia and 112% in the test on MOLT-4 leukemia.
As for `O=C(NC1CCCC1)c1ccc(N2CCC(NCc3cccc(C(F)(F)F)c3)CC2)cc1`, the growth is 108% in the test with SK-MEL-2 melanoma; 94.2% with SN12C renal; 62.3% in the test on UO-31 renal; 101% with TK-10 renal; 97.9% in the test on ACHN renal; 101% in the test on CAKI-1 renal. Also, the growth with A498 renal was 92.1%; in the test on CCRF-CEM leukemia it was 75.7%; with MOLT-4 leukemia, 70.2%.
As to `Cc1ccc(S(=O)(=O)Nc2cccc3[nH]c(C(F)(F)F)nc23)cc1`, the growth in the test on SK-MEL-2 melanoma is 2.59% (active); with SN12C renal it was 47.8%; with UO-31 renal it was 45.1%; in the test on TK-10 renal, 36.7%; in the test on ACHN renal it was 49.8%; with CAKI-1 renal, 25.9%. Moreover, the growth is 13.7% in the test with A498 renal, 13.6% in the test with CCRF-CEM leukemia and 31.7% with MOLT-4 leukemia.
